Laboratory results from the supplement of paper PMC6555819.

How the values were obtained:
Assay in all cases: PBM binding z-score (relative to random genomic background probes); higher = stronger binding; sequences stand for … in GC…GCGATTGACAGCGTAGAATGAAGG
[1] = tested on: PPARg:RXRa DBDmut IVT, anti-RXR (DBD mutation: RXRa K156A/R161A, NR concentration 270 nM, RXRa partner concentration 90 nM)
How it was run: (§1)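 Each nuclear receptor dimer, without ligand, was incubated for 1 h on custom Agilent 4×180K protein-binding microarrays. Binding was detected with antibodies against each partner (one per run), and scanned fluorescence was regression-normalized. The binding z-scores are referenced to random human genomic background probes.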

[2] = tested on: PPARg:RXRa IVT, anti-PPARg (NR concentration 270 nM, RXRa partner concentration 90 nM)
How it was run: as §1

[3] = tested on: PPARg DBDmut:RXRa IVT, anti-PPARg (DBD mutation: PPARg1 K132A/R137A, NR concentration 270 nM, RXRa partner concentration 90 nM)
How it was run: as §1

[4] = tested on: PPARg DBDmut IVT, anti-PPARg (DBD mutation: PPARg1 K132A/R137A, NR concentration 270 nM)
How it was run: as §1

[5] = tested on: PPARg homodimer (NR concentration 180 nM)
How it was run: as §1

[6] = tested on: PXR:RXRa (NR concentration 270 nM, RXRa partner concentration 90 nM)
How it was run: as §1

[7] = tested on: PXR homodimer (NR concentration 270 nM)
How it was run: as §1

[8] = tested on: RARa:RXR (NR concentration 270 nM, RXRa partner concentration 90 nM)
How it was run: as §1

[9] = tested on: RARa homodimer (NR concentration 270 nM)
How it was run: as §1

[10] = tested on: RARb:RXRa (NR concentration 270 nM, RXRa partner concentration 90 nM)
How it was run: as §1

| Sequence | PBM binding z-score [1] | PBM binding z-score [2] | PBM binding z-score [3] | PBM binding z-score [4] | PBM binding z-score [5] | PBM binding z-score [6] | PBM binding z-score [7] | PBM binding z-score [8] | PBM binding z-score [9] | PBM binding z-score [10] |
| --- | --- | --- | --- | --- | --- | --- | --- | --- | --- | --- |
| CCTAGTAGTTGACCATAAGGGCAACCGAAGCTCG | -0.333 | 0.506 | -0.485 | -0.576 | 1.26 | 0.431 | 0.221 | 0.651 | 0.534 | 1.49 |
| GCTGCTAGGACAACTGATGGTCAGCTAAAGCTCG | 0.688 | -0.573 | -1.55 | -1.57 | -1.24 | -1.1 | -1.66 | -1.08 | -1.4 | 0.341 |
| CGTCCAAGATCAAGGTCAGTGAAAGAGACTCGAA | 1.25 | 1.67 | -0.223 | -0.447 | 1.25 | 1.82 | 0.628 | 2.07 | 0.651 | 3.28 |
| AATACAGGGTCACTAGGCCAGAGGAGGTACGAAT | 3.99 | 5.89 | 1.86 | 1.11 | 2.18 | 2.95 | 0.559 | 4.12 | 0.96 | 4.17 |
| TAGCCTAGGTCATTCAGGGGCCAGTACAGAAAGC | 1.84 | 2.77 | -0.186 | 0.258 | 1.6 | 2.52 | -0.228 | 3.86 | -0.153 | 3.9 |
| ATACCAAGGTGATCGTGAGGTCGCTGATACTAAC | 0.629 | 1.43 | 0.343 | 0.406 | 0.832 | 1.86 | 0.225 | 1.66 | -0.0146 | 1.43 |
| CCTAGCAGGCCAATCTGGGTCTCTCAAGGCTTGA | 1.89 | 1.97 | -0.916 | -2.13 | -1.06 | -0.821 | -0.804 | -0.353 | -0.835 | 0.0483 |
| ATCTCTAGGTAAGACTCAGTTCAGTGCAGAACGC | 1.92 | 1.08 | 0.985 | 1.26 | 1.53 | 1.14 | 1.56 | 0.346 | 1.16 | 0.33 |
| TCATATATGTAAAGGTGAAAGTCGAACGATATGA | 1.83 | 1.99 | 1.26 | 0.868 | 0.62 | 0.981 | -0.319 | 1.78 | 0.741 | 1.96 |
| TTACCAAGGTGGAAGGTCGTTGATGCACGCCTTG | -0.302 | 1.09 | -0.236 | -1.11 | 0.535 | 0.751 | -0.0879 | 1.26 | -0.0243 | 0.885 |
| ATCGTAAGGTCGAGGTGAGTATAGAGAAAGGGAA | -0.153 | 1.72 | 1.12 | 1.14 | 1.07 | 1.68 | 0.189 | 2.17 | 0.395 | 3.22 |
| TCGAGTAGGTTACCAATGGGGCATTCATCTTTCT | 3.66 | 2.75 | -0.207 | -0.196 | 0.277 | 0.256 | -0.536 | 0.587 | -0.332 | 0.994 |
| GCATATAGGTAATACAAGGTGTAAGTCCGATTGT | 4.05 | 2.41 | 0.78 | 0.908 | 0.475 | -0.257 | -0.0468 | 0.0684 | 0.804 | -0.269 |
| TCATAAAGGTAATACAGGTGAAAGTCGGCATCTA | 3.29 | 2.39 | 0.311 | 0.578 | 1.44 | 1.05 | 0.48 | 1.52 | 0.815 | 1.43 |
| ACAGACAGGTGATGAATGTAACTCAGGCTATCAT | 0.0883 | 0.304 | 0.806 | 0.471 | 0.379 | -0.102 | -0.0195 | 0.181 | 0.656 | 0.0754 |
| ACTATTAGTTGAGACGAGGGCAACCAATAGGTTG | 0.183 | 0.992 | 0.202 | 0.799 | 0.0729 | 1.75 | 0.385 | 1.5 | 0.723 | 1.09 |
| ATATTTAGGTTAAGGGTCATTCAGGTTGGTTCGC | 6.47 | 7.1 | 5.34 | 5.2 | 5.4 | 5.69 | 3.67 | 5.96 | 5.28 | 3.68 |
| TCTTGTAGATCAATAGATGTTAAGAAAGTGCGCT | 1.57 | 0.386 | 0.918 | 1.19 | -0.501 | 0.533 | 0.037 | 0.616 | 0.125 | -0.26 |
| TTACCAAGCTGAAGGTCGTTGATCCCTCTGTAGA | -0.256 | -0.224 | -1.71 | -1.67 | -0.217 | 1 | -0.159 | 0.87 | -1.08 | 0.656 |

| Sequence | PBM binding z-score [1] | PBM binding z-score [2] | PBM binding z-score [3] | PBM binding z-score [4] | PBM binding z-score [5] | PBM binding z-score [6] | PBM binding z-score [7] | PBM binding z-score [8] | PBM binding z-score [9] | PBM binding z-score [10] |
| --- | --- | --- | --- | --- | --- | --- | --- | --- | --- | --- |
| AATCGGAGGACAAAGGTCAGAGCTACGCCAGTGA | 0.506 | 4.15 | 0.0778 | -0.0229 | 2.97 | 3.75 | 0.501 | 4.48 | 0.693 | 4.54 |
| CGTCCAAGGTCAGCAGGTCAGTGAGAGCGACGTG | 2.88 | 3.81 | -0.522 | -0.683 | 3.25 | 3.75 | 0.915 | 4.78 | 1.19 | 5.39 |
| CGTCAAATTTCAACTAAGGTAACGTAAAGCACGC | 0.435 | 0.656 | 1.41 | 1.4 | 0.372 | 0.319 | 0.588 | 0.981 | 1.04 | 0.603 |
| TCTAGTAGGCCAGAGGGTCACTCAAGAGGTACGG | 3.6 | 4 | -0.235 | 0.392 | 0.62 | 1.76 | -0.532 | 2.51 | -0.0158 | 2.37 |
| GTACCAAGGTGAATAGGTCGGTGATGAGTAGGCG | 1.48 | 2.82 | -0.0174 | 0.489 | 0.98 | 0.296 | 0.0352 | 1.02 | 0.441 | 1.86 |
| CAAACTAGGTCACAGAGGTCAAAGTACGTGCGTA | 8.25 | 9.23 | 3.28 | 3.36 | 6.01 | 7.09 | 11.9 | 7.54 | 2.98 | 5.38 |
| CGTCAAAGTTCAAGGTAACGCAACAGAAAGCAGC | 0.947 | 2.53 | 0.438 | 0.38 | 3.41 | 4.06 | 3.14 | 3.59 | 1.14 | 5.15 |
| ACAGACAGGTGATGGAGGTAACTCAGGCTATCAT | 0.108 | 0.744 | 0.159 | -0.142 | -0.281 | -0.304 | -0.184 | 0.033 | -0.0178 | 0.173 |
| CCTGCTGGGTCATGGTCAGCTAATCTACAGTATG | 2.64 | 2.73 | -0.296 | 0.15 | 0.949 | 1.24 | -0.638 | 2.02 | -0.488 | 3.35 |
| CCTATTAGTTGACCATAAGAGCAACCGAAGCTCG | 0.641 | 0.0362 | 0.382 | 0.759 | 2.08 | 0.627 | 0.992 | 0.532 | 2.97 | 0.667 |
| CAAACTAGGTCAAGGGCAAAGTCGGTTTGTGCCA | 8.17 | 8.56 | 2.21 | 2.46 | 3.97 | 2.25 | 0.415 | 2.77 | 0.377 | 4.27 |
| CGAACTAGGTCAGAAAAGGACAGTGAAGGATGAT | 6.88 | 7.14 | 2.3 | 1.47 | 1.15 | 1.17 | -0.473 | 1.08 | 0.026 | 3.16 |
| AGTCAAAGTTCAGGAAGAGGTAACGTAAAGCACG | 0.106 | 2.18 | 0.684 | 0.616 | 2.21 | 2.84 | 0.943 | 3.04 | 0.831 | 4.45 |
| CCTTCTAGGTCAATGGTCAGCTAAAGCAGCTCGC | 7.32 | 6.6 | 0.00752 | 0.699 | 2.03 | 0.931 | -0.321 | 1.73 | 0.51 | 3.85 |
| ATCGATAGGTCGAGGTGAGTATAGAGAAAGGGAA | -0.366 | 1.03 | 0.292 | 0.326 | 0.276 | 0.415 | -0.0359 | 0.853 | 0.359 | 1.94 |
| CCTACTGGGCCAAGGTAATTGATCAGTCAAAGCA | 4.09 | 3.56 | -0.62 | -0.619 | -0.616 | -0.363 | -0.674 | 0.0953 | -0.936 | 0.0612 |
| GCTTATAGATCAAGGTTAAGAAAGACTAAGCTAA | 0.775 | 0.678 | 0.643 | 0.713 | 0.58 | 0.457 | -0.0715 | 0.879 | 0.134 | 0.997 |
| AGAATGAGATTATTAAGATCAGGGAATTGCGGTC | -0.986 | 0.00075 | 0.944 | 0.0181 | -0.475 | -0.605 | -0.339 | -0.5 | 0.637 | -0.639 |
